Test [1] in a line: ATG_CRE_CIS: Attagene CIS-FACTORIAL HepG2 Assay for human cAMP Responsive Element (CRE) binding protein 3 (AID 2282926). The following applies: HepG2 CRE cis-reporter, Attagene multiplexed mRNA; actives raise or lower the signal. Put shortly: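 Transfected HepG2 were treated for 24 hours, then RNA was extracted and reporter cDNA amplified with sequence-specific primers. Labelled fragments were separated by capillary electrophoresis, and the CRE signal was fitted bidirectionally with DMSO as baseline.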

Test [2] addresses CCAAT/enhancer-binding protein beta (Homo sapiens) (UniProt P17676). Description: ATG_C_EBP_CIS: Attagene CIS-FACTORIAL HepG2 Assay for human CCAAT/Enhancer Binding Protein (C/EBP) beta (AID 2282927). The following applies: HepG2 Attagene cis-factorial transcription factor reporter; actives raise or lower the signal. Put shortly: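 Changes in reporter mRNA, rather than exogenous chimeric receptor activity, reflect native C/EBP signalling in transfected HepG2 cells dosed for 24 h; transcripts are detected by RT-PCR and capillary electrophoresis.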

Test [3] can be described thus: ATG_CMV_CIS: Attagene CIS-FACTORIAL HepG2 Assay for human CMV (Internal Marker) (AID 2282928).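 Note: endpoint acts as a background internal control marker rather than a target.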 Conditions: HepG2 CMV promoter reporter, transcription factor profiling; actives raise or lower the signal. In short, it runs like this: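 HepG2 cells transiently transfected with multiple cis-regulated reporter units; 24 h compound exposure. Reporter mRNA quantified by RT-PCR, 6-FAM primer-extension labeling, HpaI digestion and capillary electrophoresis; bidirectional fitting against DMSO baseline.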

A short description of test [4]: ATG_DR4_LXR_CIS: Attagene CIS-FACTORIAL HepG2 Assay for human Liver X Receptor (LXR), DR4 submotif (AID 2282929). Conditions: HepG2 Attagene DR4 cis-reporter, mRNA transcription; actives raise or lower the signal. In short, it runs like this:
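After transient transfection with multiplexed cis-promoter reporter units, HepG2 cells received test chemicals for 24 h. Reporter mRNA induction, detected by fluorescence after RT-PCR and capillary electrophoresis, was scored relative to DMSO.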

The target in test [5] is Aryl hydrocarbon receptor (Homo sapiens) (UniProt P35869). Description: ATG_Ahr_CIS: Attagene CIS-FACTORIAL HepG2 Assay for human Aryl Hydrocarbon Receptor (Ahr) (AID 2282930). Conditions: HepG2 AhR cis-factorial reporter transcription; actives raise or lower the signal. Put shortly:
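HepG2, transient MRTU (cis) transfection, 24 h exposure. RNA → cDNA → PCR → 6-FAM primer extension → HpaI 2 h 37 C → CE. Fit: bidirectional, DMSO baseline.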

Test [6] in a line: ATG_AP_1_CIS: Attagene CIS-FACTORIAL HepG2 Assay for human Activator Protein 1 (AP-1) (AID 2282931). Conditions: HepG2 Attagene cis-factorial AP-1 reporter mRNA; actives raise or lower the signal. Put shortly: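 After 24 h incubation with test chemical, RNA from transfected HepG2 cells was reverse-transcribed, amplified, fluorescently labelled and digested before capillary electrophoresis. Reporters were driven by cis-regulatory promoters; activity fitted bidirectionally versus DMSO.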

A short description of test [7]: ATG_AP_2_CIS: Attagene CIS-FACTORIAL HepG2 Assay for human Activator Protein 2 (AP-2) (AID 2282932). The following applies: HepG2 AP-2 cis-reporter, Attagene transcription factor profiling; actives raise or lower the signal. In short, it runs like this: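 HepG2, transient MRTU transfection, cis-regulated reporters; 24 h compound exposure; RNA isolated, RT-PCR, 6-FAM labelling, HpaI digest, CE fluorescence. DMSO = negative control/baseline, bidirectional fit.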

A short description of test [8]: ATG_BRE_CIS: Attagene CIS-FACTORIAL HepG2 Assay for human Bone Morphogenetic Protein (BMP) Response Element (BRE) (AID 2282933). The following applies: HepG2 BMP response element reporter, Attagene transcription factor profiling; actives raise or lower the signal. Put shortly: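 A HepG2 multiplex reporter system measured inducible reporter mRNA 24 h post-dosing. Detection: RT-PCR, 6-FAM primer extension, HpaI digestion, capillary electrophoresis. Activity fitted bidirectionally relative to DMSO.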

The target in test [9] is Retinoic acid receptor alpha (Homo sapiens) (UniProt P10276). As to the kind of experiment: ATG_DR5_RAR_CIS: Attagene CIS-FACTORIAL HepG2 Assay for human Retinoic Acid Receptor Alpha (RARE), DR5 submotif (AID 2282934).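 For AC50: reporter responds to endogenous RAR alpha beta and gamma in HepG2 not RARA alone.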 The following applies: HepG2 Attagene cis-factorial RARE DR5 reporter, mRNA; actives raise or lower the signal. In short, it runs like this:
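HepG2, transient cis-reporter transfection, 24 h exposure. mRNA readout: RT-PCR, FAM label, HpaI cut, capillary electrophoresis. DMSO baseline, gain/loss fitting.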

For test [10], the target named is Transcription factor E2F1 (Homo sapiens) (UniProt Q01094). Description: ATG_E2F_CIS: Attagene CIS-FACTORIAL HepG2 Assay for human E2F Transcription Factor 1 (AID 2282935). The following applies: HepG2 Attagene cis-reporter, E2F reporter RNA transcripts; actives raise or lower the signal. In short, it runs like this:
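Cis-element reporter mRNA induction in transiently transfected HepG2, 24 h exposure. Activity fitted in both directions relative to DMSO negative control.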

A short description of test [11]: ATG_E_Box_CIS: Attagene CIS-FACTORIAL HepG2 Assay for human Enhancer Box (E-box) (AID 2282936). The following applies: HepG2 E-box cis-reporter transcription, actives raise or lower the signal. Put shortly: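 Cells: HepG2 (human liver), transient MRTU transfection. Exposure 24 h. RNA → oligo(dT) RT → PCR → 6-FAM label → HpaI → CE. Activity fitted both directions relative to DMSO.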

Test [12] can be described thus: ATG_M_61_CIS: Attagene CIS-FACTORIAL HepG2 Assay for M61 Transcription Factor (Internal Marker) (AID 2282937). Conditions: HepG2 Attagene CIS-FACTORIAL M61 internal marker reporter; actives raise or lower the signal. In short, it runs like this: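 Using transiently transfected HepG2 liver cells, reporter transcript levels were assessed 24 h post-dosing by RT-PCR and capillary electrophoresis. Changes in either direction were fitted relative to DMSO controls.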

Test [13] is described as follows: ATG_EGR_CIS: Attagene CIS-FACTORIAL HepG2 Assay for human Early Growth Response 1 (EGR1) (AID 2282938). The following applies: HepG2 Attagene CIS-FACTORIAL EGR reporter mRNA; actives raise or lower the signal. In short, it runs like this: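 Fluorescent capillary-electrophoresis signal of reporter cDNA fragments serves as read-out. HepG2 cells bear transiently transfected cis-promoter reporter units and are exposed 24 h; gain- or loss-of-signal is fitted against DMSO.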

Test [14] can be described thus: ATG_M_19_CIS: Attagene CIS-FACTORIAL HepG2 Assay for M19 Transcription Factor (Internal Marker) (AID 2282939). Conditions: HepG2 Attagene CIS-FACTORIAL M19 internal marker reporter; actives raise or lower the signal. In short, it runs like this:
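Chemical-treated HepG2 (24 h) with MRTU constructs; reporter transcripts detected by fluorescent RT-PCR fragment analysis on capillary electrophoresis. Internal background marker, DMSO as baseline.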

The nature of test [15]: ATG_ERE_CIS: Attagene CIS-FACTORIAL HepG2 Assay for Estrogen Response Element (ERE) (AID 2282940). Conditions: HepG2 ERE cis-reporter, Attagene RNA transcript; actives raise or lower the signal. Put shortly: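 Human liver cells (HepG2) bearing transiently transfected, promoter-regulated reporter units were exposed 24 h. Reporter mRNA induction was detected by capillary electrophoresis of labelled RT-PCR products and fitted bidirectionally to DMSO.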

The nature of test [16]: ATG_Ets_CIS: Attagene CIS-FACTORIAL HepG2 Assay for human Erythroblast Transformation Specific (ETS) (AID 2282941). Conditions: HepG2 ETS cis-reporter transcription, actives raise or lower the signal. In short, it runs like this: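 HepG2 cells transiently transfected with cis-promoter reporter transcription units were dosed for 24 h; reporter mRNA was measured by RT-PCR, 6-FAM primer extension, HpaI digestion and capillary electrophoresis, with bidirectional fitting against DMSO baseline.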

Test [17] deals with Hepatocyte nuclear factor 3-beta (Homo sapiens) (UniProt Q9Y261). As to the kind of experiment: ATG_FoxA2_CIS: Attagene CIS-FACTORIAL HepG2 Assay for human Forkhead box A2 (FOXA2) (AID 2282942). Conditions: HepG2 cis-reporter transcription factor activity, 24 h; actives raise or lower the signal. Put shortly: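 Fluorescence signal of reporter cDNA fragments, separated by capillary electrophoresis, reflects endogenous transcription factor activity in transfected HepG2 after 24 h. Both increases and decreases fitted against DMSO.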

Test [18] can be described thus: ATG_FoxO_CIS: Attagene CIS-FACTORIAL HepG2 Assay for human Forkhead box O (FoxO) (AID 2282943). Conditions: HepG2 Attagene cis-reporter, FoxO element, mRNA; actives raise or lower the signal. In short, it runs like this:
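Human hepatoma HepG2 cells carry transiently introduced reporter transcription units controlled by cis promoter elements. Chemical treatment lasted 24 h, and mRNA signal was compared with DMSO.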

The nature of test [19]: ATG_GATA_CIS: Attagene CIS-FACTORIAL HepG2 Assay for human GATA Binding Protein (AID 2282944). The following applies: HepG2 GATA cis-element reporter, Attagene multiplex mRNA; actives raise or lower the signal. Put shortly:
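Transfected cis-reporter HepG2 cells were treated with chemicals for 24 hours. Total RNA was then converted to cDNA, amplified with reporter-specific primers and analysed by fluorescent capillary electrophoresis, using DMSO-treated wells as baseline.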

The nature of test [20]: ATG_GLI_CIS: Attagene CIS-FACTORIAL HepG2 Assay for human Zinc Finger Protein GLI1 (AID 2282945). The following applies: HepG2, Attagene cis-factorial reporter mRNA, GLI element; actives raise or lower the signal. Put shortly:
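Bidirectional curve fits relative to DMSO, using reporter mRNA levels from RT-PCR plus capillary electrophoresis. Cells were HepG2 transiently carrying cis-regulated reporter constructs, harvested 24 h after dosing.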

A structure can be active in one record and inactive in another. Activity calls are given as the source filed them. Rule for the calls: active = hit-call score of the fitted dose curve at least 0.9, where 1 is the maximum; inactive = score below 0.9.

The term AC50 denotes the concentration giving half of the maximal activity seen.

Transcription factor E2F1 (Homo sapiens), sequence (Q01094 whole entry, looked up): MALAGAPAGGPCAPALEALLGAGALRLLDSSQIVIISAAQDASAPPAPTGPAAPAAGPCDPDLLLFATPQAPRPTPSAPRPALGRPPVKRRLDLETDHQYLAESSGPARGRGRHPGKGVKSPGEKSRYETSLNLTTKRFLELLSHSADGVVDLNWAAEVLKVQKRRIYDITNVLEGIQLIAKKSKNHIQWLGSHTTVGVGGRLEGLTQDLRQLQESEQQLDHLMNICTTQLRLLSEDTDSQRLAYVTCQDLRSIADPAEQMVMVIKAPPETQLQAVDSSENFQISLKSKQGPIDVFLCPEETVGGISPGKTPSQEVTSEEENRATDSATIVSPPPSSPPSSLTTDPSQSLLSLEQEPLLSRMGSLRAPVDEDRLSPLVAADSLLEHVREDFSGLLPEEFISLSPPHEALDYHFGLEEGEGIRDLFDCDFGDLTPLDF
Retinoic acid receptor alpha (Homo sapiens), sequence (P10276 whole entry, looked up): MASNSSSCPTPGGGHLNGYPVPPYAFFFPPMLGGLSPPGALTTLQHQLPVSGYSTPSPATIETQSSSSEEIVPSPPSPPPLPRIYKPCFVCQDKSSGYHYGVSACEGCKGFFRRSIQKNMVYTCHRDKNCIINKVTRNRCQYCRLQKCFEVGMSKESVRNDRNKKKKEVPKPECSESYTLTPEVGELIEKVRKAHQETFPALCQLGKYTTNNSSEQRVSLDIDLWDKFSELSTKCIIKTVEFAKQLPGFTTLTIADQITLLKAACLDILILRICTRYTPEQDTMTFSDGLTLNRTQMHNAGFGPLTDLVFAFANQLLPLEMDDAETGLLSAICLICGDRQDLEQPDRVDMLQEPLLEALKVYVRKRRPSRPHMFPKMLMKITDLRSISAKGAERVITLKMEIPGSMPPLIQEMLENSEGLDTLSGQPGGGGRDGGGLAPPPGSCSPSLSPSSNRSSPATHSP
Hepatocyte nuclear factor 3-beta (Homo sapiens), sequence (Q9Y261 whole entry, looked up, the tested form may be a part): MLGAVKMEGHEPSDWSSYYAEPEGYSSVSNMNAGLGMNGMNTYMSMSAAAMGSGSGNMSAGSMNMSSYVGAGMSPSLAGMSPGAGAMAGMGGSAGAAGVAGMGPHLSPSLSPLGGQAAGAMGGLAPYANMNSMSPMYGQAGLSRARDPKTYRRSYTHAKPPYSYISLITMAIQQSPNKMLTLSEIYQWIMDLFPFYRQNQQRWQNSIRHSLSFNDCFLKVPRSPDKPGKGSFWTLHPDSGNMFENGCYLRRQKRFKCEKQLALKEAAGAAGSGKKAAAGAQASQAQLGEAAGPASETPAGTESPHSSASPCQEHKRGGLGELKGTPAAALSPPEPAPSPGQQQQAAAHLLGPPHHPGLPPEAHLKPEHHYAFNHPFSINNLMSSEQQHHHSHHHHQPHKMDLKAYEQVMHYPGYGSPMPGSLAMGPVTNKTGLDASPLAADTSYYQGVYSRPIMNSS
CCAAT/enhancer-binding protein beta (Homo sapiens), sequence (P17676 whole entry, looked up): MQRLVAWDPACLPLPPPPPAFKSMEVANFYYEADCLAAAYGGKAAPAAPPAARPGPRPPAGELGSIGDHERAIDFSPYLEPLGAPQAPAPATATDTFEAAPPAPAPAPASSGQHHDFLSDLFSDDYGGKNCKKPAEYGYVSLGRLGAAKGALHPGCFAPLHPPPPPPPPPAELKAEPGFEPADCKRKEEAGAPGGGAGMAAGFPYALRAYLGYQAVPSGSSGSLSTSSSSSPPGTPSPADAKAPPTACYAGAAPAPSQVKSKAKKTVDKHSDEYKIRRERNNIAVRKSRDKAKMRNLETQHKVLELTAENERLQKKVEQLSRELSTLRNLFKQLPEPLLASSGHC
Aryl hydrocarbon receptor (Homo sapiens), sequence (P35869 whole entry, looked up): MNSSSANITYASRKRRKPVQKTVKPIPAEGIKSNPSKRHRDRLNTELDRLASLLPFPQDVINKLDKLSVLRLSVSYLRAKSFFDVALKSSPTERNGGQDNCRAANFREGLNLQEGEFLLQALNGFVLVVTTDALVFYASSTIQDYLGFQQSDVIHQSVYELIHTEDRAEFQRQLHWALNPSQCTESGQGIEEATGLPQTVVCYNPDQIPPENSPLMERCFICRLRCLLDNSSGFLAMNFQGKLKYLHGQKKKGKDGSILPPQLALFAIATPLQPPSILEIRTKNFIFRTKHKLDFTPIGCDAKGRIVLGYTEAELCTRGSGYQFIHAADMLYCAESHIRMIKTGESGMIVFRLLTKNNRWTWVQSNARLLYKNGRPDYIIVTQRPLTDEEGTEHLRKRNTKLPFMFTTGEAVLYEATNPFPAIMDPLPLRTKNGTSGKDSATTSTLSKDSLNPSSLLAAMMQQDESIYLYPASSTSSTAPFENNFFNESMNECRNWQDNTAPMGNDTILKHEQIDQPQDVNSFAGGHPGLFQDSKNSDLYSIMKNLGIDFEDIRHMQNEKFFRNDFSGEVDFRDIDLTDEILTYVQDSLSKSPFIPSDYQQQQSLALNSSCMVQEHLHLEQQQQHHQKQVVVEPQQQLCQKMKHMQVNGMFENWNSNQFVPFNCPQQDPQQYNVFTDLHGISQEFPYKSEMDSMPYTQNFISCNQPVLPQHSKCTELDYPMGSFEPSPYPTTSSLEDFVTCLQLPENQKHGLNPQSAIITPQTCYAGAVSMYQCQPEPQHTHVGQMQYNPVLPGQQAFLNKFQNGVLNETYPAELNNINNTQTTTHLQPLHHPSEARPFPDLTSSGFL

Turning to `CCCOC(=O)c1cc(O)c(O)c(O)c1`, the compound was classed as inactive in [1], in [2], in test [4], in test [5], in test [6] and in test [7]. Also, the outcome in test [8], in test [9], in test [11], in test [12], in test [13] and in [14] was inactive. The outcome in [16], in [17], in test [18], in test [19] and in [20] was inactive. The half-maximal activity concentration (AC50) in test [3] is 58.6 µM (active); in [10], 169 µM (active); in [15] it was 12.4 µM (active).
With `C[C@]12CC[C@@H]3c4ccc(O)cc4CC[C@H]3[C@@H]1CC[C@H]2O`, the call in test [1], in test [2], in test [4], in test [5], in [6] and in [7] was inactive. The compound was classed as inactive in [8], in [9], in test [10], in test [12], in test [13] and in [14]. Further, the call in test [16], in test [17], in test [18], in test [19] and in test [20] was inactive. Besides, the AC50 in test [3] was 27.5 µM (active) [middle of 4 runs]; in test [5], 49 µM (active); in test [9] it was 5.92 µM (active); in test [13], 42 µM (active).
For the compound `CO[C@H]1/C=C/O[C@@]2(C)Oc3c(C)c(O)c4c(O)c(c(/C=N/N5CCN(C)CC5)c(O)c4c3C2=O)NC(=O)/C(C)=C\C=C\[C@H](C)[C@H](O)[C@@H](C)[C@@H](O)[C@@H](C)[C@H](OC(C)=O)[C@@H]1C`, the compound was called inactive in [1], in test [2], in [3], in test [4], in [5] and in [6]. Further, the result in test [7], in test [8], in test [9], in [10], in [12] and in test [13] was inactive. Also, the outcome in [14], in test [16], in test [17], in [19] and in test [20] was inactive. For the same compound, in test [5], the concentration at half-maximal activity (AC50) is 37.4 µM (active).
As for `CC[C@@H]1C[C@H](N(Cc2cc(C(F)(F)F)cc(C(F)(F)F)c2)C(C)=O)c2cc(C(F)(F)F)ccc2N1C(=O)OC(C)C`, the call in [1], in test [2], in [3], in [4], in [5] and in [6] was inactive. In addition, the result in test [7], in test [8], in [10], in test [11], in test [12] and in [13] was inactive. Further, the call in [14], in [15], in test [16], in test [17], in test [18] and in test [19] was inactive. In addition, in test [20], the outcome was inactive. Moreover, in [9], the concentration at half-maximal activity (AC50) was 0.362 µM (active).
In the case of `c1ccc(C[n+]2cccc3ccccc32)cc1`, the compound was called inactive in test [1], in test [2], in test [4], in [7], in test [8] and in [9]. Further, the compound was called inactive in [10], in test [12], in test [13], in test [14], in [16] and in [17]. Besides, the call in test [18], in test [19] and in test [20] was inactive. For the same compound, the half-maximal activity concentration (AC50) is 100 µM (active) in test [3], 69.6 µM (active) in test [5], 41.1 µM (active) in [6] and 74.1 µM (active) in [15].
Consider `O=C1c2ccccc2C(=O)N1CCc1noc(-c2ccc(CN3CCCCCC3)s2)n1`, for which the result in test [1], in [2], in test [3], in test [5], in test [7] and in test [9] was inactive. Also, the compound was called inactive in test [10], in test [12], in test [13], in test [14], in test [15] and in test [16]. In addition, the compound was classed as inactive in [17], in test [18], in test [19] and in test [20]. In addition, the AC50 in [4] is 84.5 µM (active); in test [6], 24.7 µM (active); in test [8] it was 56.6 µM (active).
